Assay outcomes (PubChem)
Compounds with a hit are over-represented: about 1.3% of the library has one in this group of screens.
LYPLA2 counter: blocks human lysophospholipase 2, a PME1 counter-screen; recombinant LYPLA2, FP-Rh probe fluorescence polarization; inhibition, % at 5.9 µM; hit rate 0.38% among 320,000;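 active = inhibition above the screen-wide mean plus 3 SD, limit set per campaign, cut at about 26% in these data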
Target sequence (O95372 whole entry, looked up): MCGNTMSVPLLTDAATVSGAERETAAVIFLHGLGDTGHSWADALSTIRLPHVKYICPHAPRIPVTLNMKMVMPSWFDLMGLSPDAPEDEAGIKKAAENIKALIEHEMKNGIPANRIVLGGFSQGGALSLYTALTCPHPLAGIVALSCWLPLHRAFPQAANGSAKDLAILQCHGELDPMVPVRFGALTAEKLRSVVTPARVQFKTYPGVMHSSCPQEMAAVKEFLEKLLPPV
EBNA-1 inh: blocks EBNA-1 binding to DNA. inhibition, % at 14.8 µM. EBNA-1 DNA binding, fluorescence polarization. AID 1950. hit rate 0.34% among 300,000; in the data active = inhibition above about 28%
ZTA DNA inh: blocks Epstein-Barr virus ZTA, an EBNA-1 counter-screen; P03206; ZTA-DNA binding, fluorescence polarization; inhibition, % at 11 µM; hit rate 0.15% among 320,000; in the data active = inhibition above about 33%
PREPL inh: inhibitors of human prolyl oligopeptidase-like enzyme PREPL; Q4J6C6; recombinant PREPL, fluorescence polarization activity-based probe; inhibition, % at 5.96 µM; hit rate 0.68% among 320,000; AID 2751; in the data active = inhibition above about 43%
LYPLA1 counter: LYPLA1 (human) inhibition in PME1 counter-screen; O75608; recombinant LYPLA1, FP-Rh probe fluorescence polarization; inhibition, % at 5.9 µM; hit rate 0.16% among 320,000;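 active = inhibition above the mean of all tested compounds plus 3 SD, set per campaign, cut at about 14% in these data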;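 also: inhibitors block serine hydrolase probe labeling of LYPLA1 so polarization falls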
Target sequence (O75608 whole entry, looked up): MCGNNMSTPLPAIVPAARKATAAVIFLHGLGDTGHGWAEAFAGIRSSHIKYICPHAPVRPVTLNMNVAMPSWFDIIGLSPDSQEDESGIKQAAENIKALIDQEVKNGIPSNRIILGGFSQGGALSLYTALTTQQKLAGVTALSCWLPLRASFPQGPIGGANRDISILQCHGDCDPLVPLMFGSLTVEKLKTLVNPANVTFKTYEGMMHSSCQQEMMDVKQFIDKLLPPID
LYPLA2 conf: counter-screen for PME1 inhibitors: confirmation of human LYPLA2 inhibitors | shares compounds with LYPLA2 counter | recombinant LYPLA2, FP-Rh probe fluorescence polarization | inhibition, % at 5.9 µM | hit rate 72% among 1,100 | AID 2232;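 active = mean inhibition across replicates above the hit cutoff set in the primary screen, cut at about 26% in these data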;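 also: blocked labeling of the enzyme by serine hydrolase FP-Rh probe lowers polarization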
LYPLA2 ABPP: LYPLA2 (human) inhibition, late stage results. inhibition, % at 20 µM. shares compounds with LYPLA2 counter. rhLYPLA2 in mouse brain proteome, gel ABPP FP-Rh. hit rate 30% among 150;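 active = inhibition of LYPLA2 enzyme probe labeling above about 50%, limit read from the data; inactive = inhibition below that limit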;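 also: loss of FP-Rh probe labeling of the LYPLA2 gel band measured as band density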
Each line names hits and unclear results; the compound was inactive in the other large screens (follow-up assays come after a bar, where shown).

O=C(Nc1ccc(N2CCN(C(=O)c3ccco3)CC2)c(Cl)c1)c1c(F)c(F)c(F)c(F)c1F	LYPLA2 counter 62 | LYPLA2 conf 64 | LYPLA2 ABPP 50
COc1ccccc1CN1CCN(S(=O)(=O)c2ccc(C)cc2)CC1	none
O=C(CCCN1CCC(O)(c2cccc(C(F)(F)F)c2)CC1)c1ccc(F)cc1	LYPLA2 counter 72 | LYPLA2 conf 68
NC(=O)CC(NC(=O)c1ccc(Br)cc1)c1ccc(N2CCN(c3ccccc3)CC2)c([N+](=O)[O-])c1 (stereo not drawn)	LYPLA2 counter 26 | LYPLA2 conf 28
O=S(=O)(Nc1cccnc1Cl)c1ccc(F)cc1	none
O=C(Nc1cccnc1)c1ccc2c(c1)C(=O)N(Cc1cccnc1)C2=O	none
CCN(CCCNC(=O)Cn1ncc2c([nH]c3ccc(C)cc32)c1=O)c1cccc(C)c1	none
COc1ccc(C(=O)c2nccc3cc(OC)c(OC)cc23)cc1OC	LYPLA2 counter 26 (no result: EBNA-1 inh) | LYPLA2 conf inactive
O=C(COc1cc2oc(=O)cc(-c3ccccc3)c2cc1Cl)NCC1CCC(C(=O)O)CC1 (stereo not drawn)	LYPLA2 counter 42 | LYPLA2 conf 37
O=C(c1ccc(Cn2c(=O)[nH]c3ccccc3c2=O)cc1)N1CCN(c2ccc(F)cc2)CC1	LYPLA2 counter 42 | LYPLA2 conf 35
COc1cc(CNCc2ccccn2)ccc1OCc1ccc(Cl)cc1Cl	none
O=S(=O)(c1ccc(-c2csc(Nc3ccc(Br)cc3)n2)cc1)N1CCCC1	LYPLA2 counter 53 | LYPLA2 conf inactive
O=[N+]([O-])c1cccc(CN2CCCCCC2)c1	none
CCCCCCCCNC(C)C(O)c1ccc(SC(C)C)cc1 (stereo not drawn)	LYPLA2 counter 40 | LYPLA2 conf 46
O=C(c1ccc(CSc2nc3ccncc3[nH]2)cc1)N1CCN(c2cccc(Cl)c2)CC1	LYPLA2 counter 33 | LYPLA2 conf 31
Cc1cc(C)c2c(n1)SCC(=O)N2CC(=O)Nc1ccc(Br)c(C)c1	LYPLA2 counter 56 | LYPLA2 conf 33
O=C(c1ccc(S(=O)(=O)N2CCCC2)cc1)N1CCC(CN2C(=O)c3cccc4cccc(c34)C2=O)CC1	LYPLA2 counter 27 | LYPLA2 conf inactive
O=C(CCCN1CCC(O)(c2ccc(Br)cc2)CC1)c1ccc(F)cc1	none
Cc1cccc(C)c1NS(=O)(=O)c1cc2c3c(c1)CC(=O)N3CCC2	none
CCCOc1ccc(-c2c(=O)n(O)c3ccccc3[n+]2[O-])cc1	LYPLA2 counter 50 | LYPLA2 conf inactive
COCCCNC(=O)c1sc2ncn(CC(=O)Nc3ccc(C)c(Cl)c3)c(=O)c2c1C	LYPLA2 counter 42 | LYPLA2 conf 35
O=C(Nc1ccc(Cl)cc1)Nn1cnc2ccccc2c1=O	LYPLA2 counter 30 | LYPLA2 conf 34
O=[N+]([O-])c1ccc(C(O)CN2CCN(C/C=C/c3ccccc3)CC2)cc1 (stereo not drawn)	LYPLA2 counter 62 | LYPLA2 conf 54 | LYPLA2 ABPP inactive
CC(=O)c1ccc(N2CCN(c3ccnc4cc(Cl)ccc34)CC2)cc1	LYPLA2 counter 36 | LYPLA2 conf 27
O=C(C1=C[C@H](c2ccccc2)C[C@H](OCc2ccc(CO)cc2)O1)N1CCOCC1	none
CCOC(=O)C1CCN(C(=O)c2ccc(CNS(=O)(=O)c3ccc(OC)cc3)cc2)CC1	LYPLA2 counter 26 | LYPLA2 conf inactive
O=C(Nc1ccccc1C(=O)O)c1cc(S(=O)(=O)N2CCCCCC2)ccc1Cl	LYPLA2 counter 35 | LYPLA2 conf inactive
Cc1cc(C)c(C(=O)N2CCCC(N3CCN(c4cccc(C(F)(F)F)c4)CC3)C2)o1 (stereo not drawn)	LYPLA2 counter 52 | LYPLA2 conf 50 | LYPLA2 ABPP inactive
CCn1c(=O)c(C(=O)CN2CCN(Cc3ccc4c(c3)OCO4)CC2)c(N)n(Cc2ccccc2)c1=O	LYPLA2 counter 26 | LYPLA2 conf inactive
O=C(NCc1ccncc1)c1cccc(S(=O)(=O)Nc2ccc(SC(F)F)cc2)c1	none
CC1CCCCN1C(=O)C1CCCCN1S(=O)(=O)c1cccc([N+](=O)[O-])c1 (stereo not drawn)	none
CCN(CC)CCN1C(=O)c2ccccc2NC1c1ccc(Br)cc1 (stereo not drawn)	LYPLA2 counter 28 | LYPLA2 conf inactive
COc1ccc(C(=O)O)cc1S(=O)(=O)Nc1ccc(N2CCCCC2)cc1	none (no result: LYPLA2 counter, EBNA-1 inh, ZTA DNA inh, LYPLA1 counter)
O=C(CCCCCn1c(=S)[nH]c2cc3c(cc2c1=O)OCO3)N1CCN(C(=O)c2ccco2)CC1	none
COc1cc(C=NNC(=O)C(NC(=O)c2ccccc2)c2n[nH]c(=O)c3ccccc23)ccc1OCC(N)=O (stereo not drawn)	none (no result: LYPLA2 counter, EBNA-1 inh, ZTA DNA inh, PREPL inh, LYPLA1 counter) | LYPLA2 ABPP 61
O=[N+]([O-])c1ccc(C(O)CN2CCN(Cc3ccccc3)CC2)cc1 (stereo not drawn)	none
COc1ccc(NC(=O)CSc2ccc(-c3cccs3)nn2)c(OC)c1	none
CC(=O)c1cccc(NC(=O)C(C)OC(=O)c2cccc(S(=O)(=O)N3CCN(C)CC3)c2)c1 (stereo not drawn)	none (no result: EBNA-1 inh)
COc1ccc(-c2cc(-c3ccccc3O)[nH]n2)cc1OC	none
COc1ccccc1-c1nnc(SC/C(O)=C(\C#N)c2nc3ccccc3[nH]2)n1C1CCCCC1	none
CCC(=O)Nc1ccc(NC(=S)NC(=O)c2cc3ccccc3o2)cc1	none
Cn1nccc1C(=O)N1CCCC(N2CCN(c3cccc(C(F)(F)F)c3)CC2)C1 (stereo not drawn)	LYPLA2 counter 54 | LYPLA2 conf 52 | LYPLA2 ABPP inactive
Cc1nc(NC(=O)CSc2nccn2C)sc1C(=O)N(C)C	none
COc1cccc(N(C(=O)c2sc(C)nc2C)C(C(=O)NCC2CCCO2)c2ccccc2)c1 (stereo not drawn)	none
O=C(CN1CCN(C/C=C/c2ccccc2)CC1)Nc1cc([N+](=O)[O-])ccc1Cl	LYPLA2 counter 31, PREPL inh 49, LYPLA1 counter 22 | LYPLA2 conf 29
COC(=O)c1ccc(NC(=O)c2ccc3c(c2)C(=O)N(Cc2cccnc2)C3=O)cc1	LYPLA2 counter 50 | LYPLA2 conf 51
COc1ccccc1C(=O)COC(=O)c1ccc(-n2cnnn2)cc1	LYPLA2 counter 32 | LYPLA2 conf inactive
COc1ccccc1N1CCN(c2nc(N)c(C#N)c(CC#N)c2C#N)CC1	none
COC(=O)C1=C(C)NC(=O)/C1=C\N(C)C	none
Cc1cc(C)c2c(n1)SCC(=O)N2CC(=O)Nc1cc(F)ccc1F	none
O=C(NCC1OCCc2ccccc21)c1ccc(NC(=O)c2ccccc2Cl)cc1 (stereo not drawn)	none
CC(C)c1nnc(NC(=O)CCC(=O)NCc2ccc(F)cc2)s1	none
O=C(NCCNC(=O)c1cc(OCC(F)(F)F)ccc1OCC(F)(F)F)Nc1ccc(OC(F)(F)F)cc1	LYPLA2 counter 26 | LYPLA2 conf 35
CN(CC(=O)O/N=C(\N)c1ccc([N+](=O)[O-])cc1)S(=O)(=O)c1ccccc1	LYPLA2 counter 29 | LYPLA2 conf inactive
COc1ccc(N2CCN(C(=O)c3ccc(N(C)S(=O)(=O)c4ccc(OC)cc4)cc3)CC2)cc1	LYPLA2 counter 54 | LYPLA2 conf 58 | LYPLA2 ABPP inactive
